In the supplement of paper PMC10849652:
About 7,900 targets were measured; listed, in parts, are those with a hit and a random draw of the rest. About 0.6% of all pairs of compound and target were hits.

Legend:
Test in all cases: log2 fold change, soluble protein after heating vs DMSO (PISA); higher = thermal stabilisation; K562 cells, 10 uM, 30 min; active = over 0.2 and 3.5 SD of the protein, either way, in both replicates (recomputed)
[1] = compound: COC1=CC=C(C=C1)CN2C=CC3=C2C=C(C=C3)C(=O)NO
Summary of the method: (§1)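 Quantification of soluble protein used TMTpro 16plex LC-MS/MS, with channel sums equalised. Samples were the supernatant after 21,000xg for 90 min of pooled aliquots from K562 cells (2×10^6 cells/mL) treated with 10 μM compound for 30 min, heated for 3 min over 48°C-58°C, and extracted in PBS with 0.5% NP-40 at 4°C. Values, from duplicates, describe thermal stability against control samples on a log2 fold-change scale.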

[2] = compound: CON(C)C(=O)N1N=C(c2cc(F)ccc2F)S[C@@]1(CCCN)c1ccccc1 [filanesib]
Summary of the method: as §1

[3] = compound: CO[C@H]1C[C@@H]2CC[C@@H](C)[C@@](O)(O2)C(=O)C(=O)N2CCCC[C@H]2C(=O)O[C@H]([C@H](C)C[C@@H]2CC[C@H](n3cnnn3)[C@H](OC)C2)CC(=O)[C@H](C)/C=C(\C)[C@@H](O)[C@@H](OC)C(=O)[C@H](C)C[C@H](C)/C=C/C=C/C=C/1C [zotarolimus]
Summary of the method: as §1

[4] = compound: COc1cc(C(=O)O)ccc1NC(=O)[C@@H]1N[C@@H](CC(C)(C)C)[C@](C#N)(c2ccc(Cl)cc2F)[C@H]1c1cccc(Cl)c1F [idasanutlin]
Summary of the method: as §1

[5] = compound: COc1cc(Nc2ncc3c(n2)-c2ccc(Cl)cc2C(c2c(F)cccc2OC)=NC3)ccc1C(=O)O [alisertib]
Summary of the method: as §1

[6] = compound: COc1cc2nc(-c3cc(F)ccc3O)nc(N[C@@H]3CNC[C@H]3C(C)(C)O)c2cc1OC
Summary of the method: as §1

[7] = compound: COc1cc2ncnc(Nc3ccc(F)c(Cl)c3)c2cc1OCCCN1CCOCC1 [gefitinib]
Summary of the method: as §1

[8] = compound: COc1cccc2cc(-c3nc([C@H]4CC[C@H](C(=O)O)CC4)n4ncnc(N)c34)[nH]c12
Summary of the method: as §1

[9] = compound: CS(=O)(=O)CCNCc1ccc(-c2ccc3ncnc(Nc4ccc(OCc5cccc(F)c5)c(Cl)c4)c3c2)o1 [lapatinib]
Summary of the method: as §1

[10] = compound: CS(=O)(=O)N1CCN(Cc2cc3nc(-c4cccc5[nH]ncc45)nc(N4CCOCC4)c3s2)CC1 [pictilisib]
Summary of the method: as §1

Measured: log2 fold change

FAAP100 (UniProt Q0VG06)
inactive: [1] -0.008 | [2] -0.012 | [3] -0.025 | [4] 0.055 | [5] -0.044 | [6] -0.095 | [7] 0.036 | [8] 0.004 | [9] 0.011 | [10] -0.067

DCUN1D1 (UniProt Q96GG9)
inactive: [1] 0.065 | [2] -0.003 | [3] 0.015 | [4] -0.062 | [5] 0.008 | [6] -0.021 | [7] 0.004 | [8] 0.031 | [9] 0.019 | [10] 0.015

DHX40 (UniProt Q8IX18)
inactive: [1] -0.025 | [2] 0.022 | [3] 0.008 | [4] 0.025 | [5] -0.146 | [6] -0.019 | [7] 0.31 | [8] -0.037 | [9] 0.039 | [10] -0.014

EEA1 (UniProt Q15075)
inactive: [1] 0.041 | [2] -0.012 | [3] -0.028 | [4] 0.017 | [5] -0.031 | [6] 0.002 | [7] 0.007 | [8] 0.036 | [9] 0.021 | [10] 0

CUX1 isoform 3 (UniProt P39880)
inactive: [1] 0.068 | [2] 0.001 | [3] -0.002 | [4] 0.012 | [5] -0.047 | [6] -0.024 | [7] 0.009 | [8] 0.008 | [9] 0.013 | [10] 0.054

ETNK1 (UniProt Q9HBU6)
inactive: [1] -0.083 | [2] -0.172 | [3] 0.016 | [4] -0.105 | [5] -0.045 | [6] 0.013 | [7] -0.02 | [8] 0.01 | [9] 0.078 | [10] -0.044

DHX36 (UniProt Q9H2U1)
UniProt Q9H2U1, sequence (Q9H2U1 whole entry, looked up): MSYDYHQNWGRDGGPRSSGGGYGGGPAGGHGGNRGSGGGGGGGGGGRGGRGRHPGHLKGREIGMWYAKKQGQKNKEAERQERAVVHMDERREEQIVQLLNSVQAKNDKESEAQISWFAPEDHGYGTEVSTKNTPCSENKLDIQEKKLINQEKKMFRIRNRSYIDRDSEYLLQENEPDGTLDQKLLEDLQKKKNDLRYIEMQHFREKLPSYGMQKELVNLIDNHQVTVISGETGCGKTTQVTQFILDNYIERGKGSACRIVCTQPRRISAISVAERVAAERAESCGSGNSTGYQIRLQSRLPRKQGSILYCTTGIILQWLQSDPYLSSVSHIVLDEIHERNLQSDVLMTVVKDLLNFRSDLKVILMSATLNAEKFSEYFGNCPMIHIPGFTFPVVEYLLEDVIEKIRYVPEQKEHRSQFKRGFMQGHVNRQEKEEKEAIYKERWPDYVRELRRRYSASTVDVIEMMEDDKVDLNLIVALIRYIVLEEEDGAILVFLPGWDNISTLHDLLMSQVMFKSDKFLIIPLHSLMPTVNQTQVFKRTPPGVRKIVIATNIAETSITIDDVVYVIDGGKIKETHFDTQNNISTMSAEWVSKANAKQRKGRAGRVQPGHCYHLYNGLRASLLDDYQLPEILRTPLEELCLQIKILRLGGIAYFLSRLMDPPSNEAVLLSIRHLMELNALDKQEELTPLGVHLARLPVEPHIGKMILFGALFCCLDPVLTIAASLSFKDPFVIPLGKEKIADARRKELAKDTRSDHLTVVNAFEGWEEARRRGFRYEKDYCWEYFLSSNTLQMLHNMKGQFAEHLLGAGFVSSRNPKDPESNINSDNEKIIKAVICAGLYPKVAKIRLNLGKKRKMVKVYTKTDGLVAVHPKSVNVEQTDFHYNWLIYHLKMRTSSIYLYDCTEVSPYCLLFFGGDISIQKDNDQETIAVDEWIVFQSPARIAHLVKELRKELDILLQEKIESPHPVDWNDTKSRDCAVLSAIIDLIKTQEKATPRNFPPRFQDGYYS
inactive: [1] 0.04 | [2] 0.119 | [3] 0.024 | [4] 0.017 | [5] 0.025 | [6] 0.017 | [7] -0.127 | [8] 0.059 | [9] 0.025 | [10] -0.038

DCAF10 (UniProt Q5QP82)
inactive: [1] -0.047 | [2] 0.016 | [3] -0.01 | [4] 0.002 | [5] 0.09 | [6] 0.076 | [7] -0.051 | [8] -0.067 | [9] -0.081 | [10] 0.032

CYBA (UniProt P13498)
inactive: [1] -0.06 | [2] -0.189 | [3] -0.067 | [4] 0.017 | [5] -0.044 | [6] -0.171 | [7] -0.007 | [8] 0.067 | [9] -0.034 | [10] -0.047

DAB2 (UniProt P98082)
inactive: [1] -0.009 | [2] 0.079 | [3] 0 | [4] -0.055 | [5] -0.081 | [6] 0.155 | [7] 0.024 | [8] 0.011 | [9] -0.005 | [10] 0.071

EXOC8 (UniProt Q8IYI6)
UniProt Q8IYI6, sequence (Q8IYI6 whole entry, looked up): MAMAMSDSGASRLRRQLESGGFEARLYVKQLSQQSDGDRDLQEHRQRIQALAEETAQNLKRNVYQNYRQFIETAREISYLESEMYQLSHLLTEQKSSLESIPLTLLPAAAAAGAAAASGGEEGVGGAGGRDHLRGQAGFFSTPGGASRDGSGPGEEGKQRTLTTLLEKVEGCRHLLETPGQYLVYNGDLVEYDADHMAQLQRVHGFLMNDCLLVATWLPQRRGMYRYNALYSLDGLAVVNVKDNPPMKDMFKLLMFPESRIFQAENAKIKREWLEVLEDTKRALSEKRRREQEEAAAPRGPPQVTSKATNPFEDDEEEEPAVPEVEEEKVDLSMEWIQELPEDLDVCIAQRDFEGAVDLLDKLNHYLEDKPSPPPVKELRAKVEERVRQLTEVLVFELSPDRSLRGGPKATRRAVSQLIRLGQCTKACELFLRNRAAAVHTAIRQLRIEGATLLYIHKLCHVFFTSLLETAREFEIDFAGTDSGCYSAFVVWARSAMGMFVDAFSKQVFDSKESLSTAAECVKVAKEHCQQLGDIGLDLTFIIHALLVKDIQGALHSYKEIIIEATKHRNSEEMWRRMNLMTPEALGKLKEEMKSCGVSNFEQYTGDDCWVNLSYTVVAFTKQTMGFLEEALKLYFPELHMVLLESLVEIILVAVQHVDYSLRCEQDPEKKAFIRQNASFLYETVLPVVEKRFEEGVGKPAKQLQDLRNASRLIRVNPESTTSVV
inactive: [1] 0.005 | [2] -0.044 | [3] 0.056 | [4] -0.072 | [5] 0.014 | [6] 0.038 | [7] -0.047 | [8] -0.003 | [9] -0.054 | [10] -0.156

EFCAB14 (UniProt O75071)
inactive: [1] 0.139 | [2] -0.018 | [3] 0.147 | [4] 0.027 | [5] 0.043 | [6] -0.014 | [7] 0.04 | [8] -0.04 | [9] 0.021 | [10] 0.06

DPP8 (UniProt Q6V1X1)
inactive: [1] -0.089 | [2] 0.048 | [3] 0.028 | [4] -0.112 | [5] -0.01 | [6] 0.041 | [7] 0.042 | [8] 0.037 | [9] -0.077 | [10] 0.022

DNAJC1 (UniProt Q96KC8)
UniProt Q96KC8, sequence (Q96KC8 whole entry, looked up): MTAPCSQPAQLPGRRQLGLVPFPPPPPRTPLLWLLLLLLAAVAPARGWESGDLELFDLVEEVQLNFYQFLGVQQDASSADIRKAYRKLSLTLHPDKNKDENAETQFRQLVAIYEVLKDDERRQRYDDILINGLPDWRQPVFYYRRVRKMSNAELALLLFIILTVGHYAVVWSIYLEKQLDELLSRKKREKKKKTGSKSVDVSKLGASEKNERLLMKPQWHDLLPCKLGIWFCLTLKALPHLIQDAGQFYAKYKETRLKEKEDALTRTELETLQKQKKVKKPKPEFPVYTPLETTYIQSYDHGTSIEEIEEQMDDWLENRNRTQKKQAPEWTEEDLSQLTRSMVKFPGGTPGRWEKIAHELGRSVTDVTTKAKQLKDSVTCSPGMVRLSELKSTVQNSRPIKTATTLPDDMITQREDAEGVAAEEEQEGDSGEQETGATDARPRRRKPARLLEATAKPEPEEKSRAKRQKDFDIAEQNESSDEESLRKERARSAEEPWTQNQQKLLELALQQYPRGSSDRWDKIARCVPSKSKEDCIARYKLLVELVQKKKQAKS
inactive: [1] -0.023 | [2] -0.138 | [3] -0.039 | [4] -0.064 | [5] 0.001 | [6] -0.17 | [7] 0.008 | [8] 0.022 | [9] -0.078 | [10] 0.017

E2F4 (UniProt Q16254)
inactive: [1] -0.024 | [2] -0.034 | [3] 0.042 | [4] 0.006 | [5] -0.056 | [6] -0.098 | [7] 0.003 | [8] 0.059 | [9] 0.047 | [10] 0.044

EIF4E isoform 2 (UniProt P06730)
UniProt P06730, sequence (P06730 whole entry, looked up): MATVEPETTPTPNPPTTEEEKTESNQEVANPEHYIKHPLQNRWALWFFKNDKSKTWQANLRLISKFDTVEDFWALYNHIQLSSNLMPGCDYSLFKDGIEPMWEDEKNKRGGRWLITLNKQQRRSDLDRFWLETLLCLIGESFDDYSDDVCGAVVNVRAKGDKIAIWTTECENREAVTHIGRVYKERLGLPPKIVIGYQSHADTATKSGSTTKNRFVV
active: [3] 0.346 | [8] 0.354 | [10] 0.373
inactive: [1] -0.002 | [2] -0.038 | [4] -0.085 | [5] -0.083 | [6] 0.039 | [7] 0.112 | [9] 0.039

EDEM2 (UniProt Q9BV94)
inactive: [1] -0.149 | [2] -0.03 | [3] 0.022 | [4] -0.154 | [6] 0.028 | [7] 0.033 | [8] 0.205 | [9] -0.064 | [10] 0.09
active: [5] -0.441

EXOC2 (UniProt Q96KP1)
UniProt Q96KP1, sequence (Q96KP1 whole entry, looked up): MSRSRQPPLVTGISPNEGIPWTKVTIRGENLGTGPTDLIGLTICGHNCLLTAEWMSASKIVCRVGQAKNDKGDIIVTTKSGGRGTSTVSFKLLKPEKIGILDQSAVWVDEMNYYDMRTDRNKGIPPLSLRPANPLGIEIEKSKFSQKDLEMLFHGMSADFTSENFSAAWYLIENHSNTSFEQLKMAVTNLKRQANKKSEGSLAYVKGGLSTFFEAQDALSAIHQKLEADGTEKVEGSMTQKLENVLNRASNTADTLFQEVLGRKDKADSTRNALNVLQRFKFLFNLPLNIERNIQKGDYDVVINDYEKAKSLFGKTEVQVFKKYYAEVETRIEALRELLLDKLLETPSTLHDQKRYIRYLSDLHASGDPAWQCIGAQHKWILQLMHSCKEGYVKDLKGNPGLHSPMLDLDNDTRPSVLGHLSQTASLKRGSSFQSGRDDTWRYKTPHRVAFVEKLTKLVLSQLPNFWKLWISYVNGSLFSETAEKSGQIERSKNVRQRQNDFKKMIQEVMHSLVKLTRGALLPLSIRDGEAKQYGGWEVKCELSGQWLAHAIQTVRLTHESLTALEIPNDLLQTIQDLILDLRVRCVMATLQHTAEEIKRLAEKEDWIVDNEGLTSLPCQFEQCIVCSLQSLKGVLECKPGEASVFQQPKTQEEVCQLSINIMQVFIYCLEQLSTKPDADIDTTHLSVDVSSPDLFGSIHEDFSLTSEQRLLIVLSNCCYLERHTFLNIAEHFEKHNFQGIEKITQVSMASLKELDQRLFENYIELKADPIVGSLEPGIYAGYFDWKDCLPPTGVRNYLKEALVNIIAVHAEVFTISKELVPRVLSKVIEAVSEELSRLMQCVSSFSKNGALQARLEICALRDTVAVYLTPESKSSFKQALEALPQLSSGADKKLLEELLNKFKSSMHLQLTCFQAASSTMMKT
inactive: [1] 0.015 | [2] -0.009 | [3] 0.021 | [4] -0.02 | [5] -0.011 | [6] 0.096 | [7] 0.107 | [8] -0.106 | [9] -0.037 | [10] 0.059

CYP51A1 (UniProt Q16850)
inactive: [1] -0.035 | [2] 0.217 | [3] -0.11 | [4] 0.099 | [5] -0.025 | [6] -0.005 | [7] 0.009 | [8] -0.105 | [10] -0.216
active: [9] 0.401

EIF2S3 (UniProt P41091)
inactive: [1] -0.028 | [2] 0.119 | [3] 0 | [4] 0.07 | [5] -0.068 | [6] 0.002 | [7] -0.033 | [8] -0.07 | [9] 0.004 | [10] -0.027

DOHH (UniProt Q9BU89)
UniProt Q9BU89, sequence (Q9BU89 whole entry, looked up): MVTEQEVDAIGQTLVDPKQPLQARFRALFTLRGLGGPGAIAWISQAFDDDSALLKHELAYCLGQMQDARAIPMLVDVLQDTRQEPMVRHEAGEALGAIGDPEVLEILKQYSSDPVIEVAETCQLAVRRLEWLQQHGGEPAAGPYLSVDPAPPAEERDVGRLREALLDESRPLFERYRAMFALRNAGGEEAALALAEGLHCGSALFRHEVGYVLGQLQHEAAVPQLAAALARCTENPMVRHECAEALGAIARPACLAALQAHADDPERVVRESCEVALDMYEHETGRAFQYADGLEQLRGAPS
inactive: [1] -0.4 | [2] -0.151 | [3] 0.022 | [4] -0.038 | [5] -0.062 | [6] -0.041 | [7] 0.201 | [8] 0.084 | [9] -0.006 | [10] -0.171

FAM118B (UniProt Q9BPY3)
inactive: [1] 0.028 | [2] -0.196 | [3] 0.011 | [4] -0.034 | [5] -0.049 | [6] 0.017 | [7] 0.031 | [8] 0.129 | [9] 0.018 | [10] 0.099

DPYSL2 (UniProt Q16555)
inactive: [1] -0.082 | [2] 0.006 | [3] -0.06 | [4] 0.029 | [5] 0.093 | [6] 0.055 | [7] -0.041 | [8] 0.038 | [9] 0.029
active: [10] 0.262

EVC2 (UniProt Q86UK5)
UniProt Q86UK5, sequence (Q86UK5 whole entry, looked up): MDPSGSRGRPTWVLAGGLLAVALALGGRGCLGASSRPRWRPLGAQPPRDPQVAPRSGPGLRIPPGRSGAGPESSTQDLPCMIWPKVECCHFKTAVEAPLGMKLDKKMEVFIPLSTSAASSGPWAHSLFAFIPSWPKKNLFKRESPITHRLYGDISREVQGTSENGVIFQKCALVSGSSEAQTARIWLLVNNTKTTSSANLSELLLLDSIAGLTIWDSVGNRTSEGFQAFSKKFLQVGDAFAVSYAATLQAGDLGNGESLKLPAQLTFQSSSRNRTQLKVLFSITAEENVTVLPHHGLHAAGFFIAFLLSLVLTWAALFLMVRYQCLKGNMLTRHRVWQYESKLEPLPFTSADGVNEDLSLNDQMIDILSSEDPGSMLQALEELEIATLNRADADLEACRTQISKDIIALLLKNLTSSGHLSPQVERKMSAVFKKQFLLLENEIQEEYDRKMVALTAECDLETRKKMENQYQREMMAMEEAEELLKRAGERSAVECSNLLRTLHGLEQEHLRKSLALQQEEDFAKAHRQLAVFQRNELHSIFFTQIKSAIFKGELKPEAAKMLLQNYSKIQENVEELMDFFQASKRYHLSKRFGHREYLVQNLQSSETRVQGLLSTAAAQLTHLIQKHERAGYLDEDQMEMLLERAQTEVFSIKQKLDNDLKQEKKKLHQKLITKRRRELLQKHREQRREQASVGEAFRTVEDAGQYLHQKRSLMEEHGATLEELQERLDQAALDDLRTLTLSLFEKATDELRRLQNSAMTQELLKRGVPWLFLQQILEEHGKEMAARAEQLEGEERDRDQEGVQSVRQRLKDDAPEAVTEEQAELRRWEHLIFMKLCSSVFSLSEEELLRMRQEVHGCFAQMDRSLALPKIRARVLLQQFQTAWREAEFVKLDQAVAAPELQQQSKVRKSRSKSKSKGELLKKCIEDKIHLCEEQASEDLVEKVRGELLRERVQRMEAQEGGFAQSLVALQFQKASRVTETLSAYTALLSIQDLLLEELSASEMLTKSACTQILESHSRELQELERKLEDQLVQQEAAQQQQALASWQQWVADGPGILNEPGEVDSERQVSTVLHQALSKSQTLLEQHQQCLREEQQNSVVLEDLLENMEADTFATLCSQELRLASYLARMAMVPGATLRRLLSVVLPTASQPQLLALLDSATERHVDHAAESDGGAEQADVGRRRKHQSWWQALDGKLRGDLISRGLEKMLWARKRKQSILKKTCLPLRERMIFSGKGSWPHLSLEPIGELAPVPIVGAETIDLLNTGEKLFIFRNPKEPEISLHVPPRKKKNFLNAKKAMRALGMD
inactive: [1] -0.073 | [2] -0.142 | [3] -0.039 | [4] 0.053 | [5] -0.066 | [6] -0.146 | [7] 0.09 | [8] 0.016 | [9] -0.224 | [10] -0.194

FAM117A (UniProt Q9C073)
inactive: [1] 0.105 | [2] -0.025 | [3] 0.008 | [4] 0.076 | [5] 0 | [6] -0.059 | [7] -0.004 | [8] 0.024 | [9] -0.026 | [10] -0.019

DHFR (UniProt P00374)
inactive: [1] -0.057 | [2] 0.089 | [3] 0.065 | [4] -0.051 | [5] -0.08 | [6] 0.109 | [7] -0.021 | [8] -0.05 | [9] -0.061 | [10] 0.039

DUS2 (UniProt Q9NX74)
inactive: [1] -0.02 | [2] -0.014 | [3] -0.041 | [4] -0.004 | [5] -0.075 | [6] 0.059 | [7] 0.04 | [8] -0.11 | [9] 0.043 | [10] -0.128

DCAF16 (UniProt Q9NXF7)
inactive: [1] 0.065 | [2] 0.077 | [3] 0.035 | [4] 0.037 | [5] -0.07 | [6] 0.021 | [7] 0.022 | [8] 0 | [9] -0.168 | [10] 0.132

DTWD1 (UniProt Q8N5C7)
inactive: [1] -0.227 | [2] -0.081 | [3] 0.031 | [4] -0.115 | [5] -0.057 | [6] 0.078 | [7] 0.069 | [8] 0.031 | [9] 0.044 | [10] 0.124

DCAF6 isoform 3 (UniProt Q58WW2)
inactive: [1] -0.007 | [2] -0.017 | [3] -0.045 | [4] -0.026 | [5] -0.081 | [6] -0.023 | [7] -0.01 | [8] 0.059 | [9] 0.016 | [10] 0.001
